The full data set covers some 7,900 targets. This sample favours those with a hit. About 0.6% of all pairs of compound and target were hits. Unmarked numbers belong to inactive results.

Sequence of UniProt Q9H1E3 (Q9H1E3 whole entry, looked up): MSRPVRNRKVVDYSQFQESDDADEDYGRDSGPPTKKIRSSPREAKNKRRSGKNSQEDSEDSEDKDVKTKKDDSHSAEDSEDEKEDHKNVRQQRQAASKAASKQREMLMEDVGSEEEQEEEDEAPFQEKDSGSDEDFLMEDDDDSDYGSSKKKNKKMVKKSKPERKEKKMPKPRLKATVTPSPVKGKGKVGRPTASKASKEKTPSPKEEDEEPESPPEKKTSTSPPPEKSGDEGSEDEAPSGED
Sequence of UniProt Q14978 (Q14978 whole entry, looked up): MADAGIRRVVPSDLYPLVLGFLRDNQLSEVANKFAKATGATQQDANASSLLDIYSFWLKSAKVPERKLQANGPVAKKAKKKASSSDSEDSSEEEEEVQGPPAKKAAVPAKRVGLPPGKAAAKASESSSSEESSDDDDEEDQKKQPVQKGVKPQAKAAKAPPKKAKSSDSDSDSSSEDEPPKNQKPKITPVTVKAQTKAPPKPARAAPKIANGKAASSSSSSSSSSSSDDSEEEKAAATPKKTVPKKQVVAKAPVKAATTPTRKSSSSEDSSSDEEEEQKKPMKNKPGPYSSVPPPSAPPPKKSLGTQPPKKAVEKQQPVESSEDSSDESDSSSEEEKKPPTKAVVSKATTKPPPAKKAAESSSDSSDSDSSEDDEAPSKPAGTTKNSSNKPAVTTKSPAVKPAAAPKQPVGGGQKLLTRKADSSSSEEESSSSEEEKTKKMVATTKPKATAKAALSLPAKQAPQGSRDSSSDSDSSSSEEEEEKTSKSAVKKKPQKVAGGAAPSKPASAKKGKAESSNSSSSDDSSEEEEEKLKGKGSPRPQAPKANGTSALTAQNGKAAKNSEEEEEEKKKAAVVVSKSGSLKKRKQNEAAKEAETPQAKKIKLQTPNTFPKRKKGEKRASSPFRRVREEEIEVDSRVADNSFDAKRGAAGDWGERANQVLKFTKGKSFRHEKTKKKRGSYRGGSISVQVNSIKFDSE
Sequence of UniProt O14950 (O14950 whole entry, looked up): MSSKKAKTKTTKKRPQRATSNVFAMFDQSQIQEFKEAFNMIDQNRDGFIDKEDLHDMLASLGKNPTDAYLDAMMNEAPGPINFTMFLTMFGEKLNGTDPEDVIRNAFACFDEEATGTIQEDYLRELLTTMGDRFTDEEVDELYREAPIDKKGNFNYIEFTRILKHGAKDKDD
Sequence of UniProt P46934 (P46934 whole entry, looked up): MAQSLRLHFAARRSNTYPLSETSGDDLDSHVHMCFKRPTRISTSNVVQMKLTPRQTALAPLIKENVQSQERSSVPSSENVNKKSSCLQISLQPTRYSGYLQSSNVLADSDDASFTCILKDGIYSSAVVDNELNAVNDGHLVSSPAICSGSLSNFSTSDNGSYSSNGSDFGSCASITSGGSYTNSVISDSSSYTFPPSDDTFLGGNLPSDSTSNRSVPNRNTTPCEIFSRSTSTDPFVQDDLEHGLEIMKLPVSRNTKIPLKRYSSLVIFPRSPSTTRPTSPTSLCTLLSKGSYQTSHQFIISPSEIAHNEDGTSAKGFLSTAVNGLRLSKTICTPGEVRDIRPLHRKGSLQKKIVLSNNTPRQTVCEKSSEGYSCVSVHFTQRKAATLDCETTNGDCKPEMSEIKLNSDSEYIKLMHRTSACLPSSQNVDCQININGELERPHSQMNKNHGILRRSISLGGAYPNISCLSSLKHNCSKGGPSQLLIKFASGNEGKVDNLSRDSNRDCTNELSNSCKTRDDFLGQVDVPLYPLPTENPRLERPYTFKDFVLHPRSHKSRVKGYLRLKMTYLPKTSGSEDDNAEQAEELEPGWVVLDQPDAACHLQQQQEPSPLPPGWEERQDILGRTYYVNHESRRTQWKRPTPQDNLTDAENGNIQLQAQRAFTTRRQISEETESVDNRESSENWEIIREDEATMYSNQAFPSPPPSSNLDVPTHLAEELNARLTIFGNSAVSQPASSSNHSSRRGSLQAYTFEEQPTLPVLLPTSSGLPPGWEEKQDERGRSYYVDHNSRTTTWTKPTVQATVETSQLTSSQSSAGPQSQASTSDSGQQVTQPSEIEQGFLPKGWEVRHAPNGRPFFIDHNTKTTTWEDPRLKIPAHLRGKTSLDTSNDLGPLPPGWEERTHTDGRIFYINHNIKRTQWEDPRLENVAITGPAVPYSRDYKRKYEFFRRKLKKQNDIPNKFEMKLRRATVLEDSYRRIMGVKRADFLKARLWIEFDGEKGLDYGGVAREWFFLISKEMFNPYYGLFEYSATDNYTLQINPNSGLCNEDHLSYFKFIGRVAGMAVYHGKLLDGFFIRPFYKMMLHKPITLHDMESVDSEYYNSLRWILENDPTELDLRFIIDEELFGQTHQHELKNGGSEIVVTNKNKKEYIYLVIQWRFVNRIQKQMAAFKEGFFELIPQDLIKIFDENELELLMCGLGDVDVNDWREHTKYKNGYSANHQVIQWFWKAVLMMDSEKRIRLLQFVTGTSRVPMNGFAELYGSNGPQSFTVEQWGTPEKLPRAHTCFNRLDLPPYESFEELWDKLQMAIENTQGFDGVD
Sequence of UniProt Q9UBD5 (Q9UBD5 whole entry, looked up): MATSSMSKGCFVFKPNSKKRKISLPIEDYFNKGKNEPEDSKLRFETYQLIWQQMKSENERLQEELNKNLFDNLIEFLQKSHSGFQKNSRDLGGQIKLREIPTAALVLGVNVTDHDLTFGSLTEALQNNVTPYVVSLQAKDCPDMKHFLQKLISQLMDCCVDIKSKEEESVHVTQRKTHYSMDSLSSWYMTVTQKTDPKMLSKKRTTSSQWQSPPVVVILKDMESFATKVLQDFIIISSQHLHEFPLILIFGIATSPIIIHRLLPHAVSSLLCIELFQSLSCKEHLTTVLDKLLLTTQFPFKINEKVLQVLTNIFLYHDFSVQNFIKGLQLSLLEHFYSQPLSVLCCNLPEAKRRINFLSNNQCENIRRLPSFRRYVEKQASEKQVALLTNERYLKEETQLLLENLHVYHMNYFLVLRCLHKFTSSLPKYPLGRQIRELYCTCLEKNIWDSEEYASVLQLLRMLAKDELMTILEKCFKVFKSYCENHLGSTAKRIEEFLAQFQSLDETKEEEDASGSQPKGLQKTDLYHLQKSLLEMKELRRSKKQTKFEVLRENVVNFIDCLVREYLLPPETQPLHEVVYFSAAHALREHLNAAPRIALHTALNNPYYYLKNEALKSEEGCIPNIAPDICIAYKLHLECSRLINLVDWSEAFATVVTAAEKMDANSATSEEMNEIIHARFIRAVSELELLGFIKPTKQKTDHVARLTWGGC
Sequence of UniProt Q9BUK6 (Q9BUK6 whole entry, looked up): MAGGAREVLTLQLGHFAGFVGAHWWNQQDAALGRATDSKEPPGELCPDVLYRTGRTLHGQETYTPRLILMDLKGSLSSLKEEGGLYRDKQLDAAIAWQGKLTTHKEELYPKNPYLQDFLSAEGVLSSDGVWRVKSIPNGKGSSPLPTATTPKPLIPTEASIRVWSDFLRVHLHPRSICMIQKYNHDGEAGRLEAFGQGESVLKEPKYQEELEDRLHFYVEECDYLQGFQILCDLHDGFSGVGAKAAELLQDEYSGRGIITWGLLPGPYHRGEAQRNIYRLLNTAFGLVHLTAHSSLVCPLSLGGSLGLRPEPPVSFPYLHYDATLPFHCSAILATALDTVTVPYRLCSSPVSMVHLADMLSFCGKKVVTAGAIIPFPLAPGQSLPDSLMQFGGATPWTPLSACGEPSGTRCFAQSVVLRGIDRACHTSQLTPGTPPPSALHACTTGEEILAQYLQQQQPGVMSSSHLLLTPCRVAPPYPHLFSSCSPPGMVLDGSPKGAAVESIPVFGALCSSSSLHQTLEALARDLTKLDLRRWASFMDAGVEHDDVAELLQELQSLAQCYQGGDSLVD
Sequence of UniProt P43246 (P43246 whole entry, looked up): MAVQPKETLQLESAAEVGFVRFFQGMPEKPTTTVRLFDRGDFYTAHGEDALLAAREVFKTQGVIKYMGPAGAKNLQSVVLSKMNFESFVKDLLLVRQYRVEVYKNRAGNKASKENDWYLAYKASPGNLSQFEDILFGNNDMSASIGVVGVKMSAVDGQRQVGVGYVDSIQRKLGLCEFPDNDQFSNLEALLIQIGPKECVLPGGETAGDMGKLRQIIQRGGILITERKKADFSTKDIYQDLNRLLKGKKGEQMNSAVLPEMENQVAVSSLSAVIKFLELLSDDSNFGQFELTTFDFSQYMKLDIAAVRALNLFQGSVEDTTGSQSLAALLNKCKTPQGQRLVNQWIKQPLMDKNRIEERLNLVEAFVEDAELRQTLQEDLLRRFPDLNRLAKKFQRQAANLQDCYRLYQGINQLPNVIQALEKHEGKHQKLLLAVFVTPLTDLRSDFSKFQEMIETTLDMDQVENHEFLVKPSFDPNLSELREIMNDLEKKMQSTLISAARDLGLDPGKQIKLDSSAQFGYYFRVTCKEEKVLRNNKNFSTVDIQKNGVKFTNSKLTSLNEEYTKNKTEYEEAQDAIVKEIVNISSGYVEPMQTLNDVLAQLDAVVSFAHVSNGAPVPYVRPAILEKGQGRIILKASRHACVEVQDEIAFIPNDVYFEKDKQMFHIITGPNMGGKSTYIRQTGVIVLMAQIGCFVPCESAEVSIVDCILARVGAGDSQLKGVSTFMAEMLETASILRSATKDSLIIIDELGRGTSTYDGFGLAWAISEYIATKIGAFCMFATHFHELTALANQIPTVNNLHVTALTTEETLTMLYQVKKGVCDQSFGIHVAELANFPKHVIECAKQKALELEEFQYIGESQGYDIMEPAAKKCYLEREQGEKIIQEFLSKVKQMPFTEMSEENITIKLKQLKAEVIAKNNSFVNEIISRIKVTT
Sequence of UniProt P00846 (P00846 whole entry, looked up): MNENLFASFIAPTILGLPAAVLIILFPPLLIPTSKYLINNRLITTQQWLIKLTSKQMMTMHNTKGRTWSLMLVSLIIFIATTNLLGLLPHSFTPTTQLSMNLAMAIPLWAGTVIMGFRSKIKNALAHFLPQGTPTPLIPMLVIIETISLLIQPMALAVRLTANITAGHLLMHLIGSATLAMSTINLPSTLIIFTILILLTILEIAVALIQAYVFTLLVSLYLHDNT
Sequence of UniProt P15531 (P15531 whole entry, looked up): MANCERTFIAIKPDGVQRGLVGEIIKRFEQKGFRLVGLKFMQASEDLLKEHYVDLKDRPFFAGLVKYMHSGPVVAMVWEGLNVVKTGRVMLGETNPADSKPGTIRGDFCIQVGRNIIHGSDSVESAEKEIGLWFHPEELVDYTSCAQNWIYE

Compound in one assay: Cn1cc(-c2ccc3nnc(C(F)(F)c4ccc5ncccc5c4)n3n2)cn1
The assay is described as follows: log2 fold change, soluble protein after heating vs DMSO (PISA); higher = thermal stabilisation; K562 cells, 10 uM, 30 min; active = over 0.2 and 3.5 SD of the protein, either way, in both replicates (recomputed). The method, boiled down: (§1)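 Soluble protein was defined as the supernatant after 21,000xg for 90 min. It came from K562 cells at 2×10^6 cells/mL given 10 μM compound for 30 min, heated in aliquots for 3 min across 48°C-58°C, pooled, and extracted in PBS with 0.5% NP-40 at 4°C, and was quantified by TMTpro 16plex LC-MS/MS with equalised channel sums. Thermal stability against control samples, from duplicates, is reported as log2 fold change.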
With MSH2 (UniProt P43246), the log2 fold change was 0.035.
The same measure, in the same setting: then MT-ATP6 (UniProt P00846), with 0.11.
Consider MRPS2 (UniProt Q9Y399), for which the log2 fold change is 0.035.
Same read-out and setting: then NOB1 (UniProt Q9ULX3), with 0.059; and MPP1 (UniProt Q00013), with -0.023.
On the same count and under the same terms, then NUCKS1 (UniProt Q9H1E3), with 0.055; and ORC3 isoform 2 (UniProt Q9UBD5), with 0.109.
Still for that read-out and setting: then NOLC1 isoform 2 (UniProt Q14978), with 0.02.
With NEDD4 isoform 4 (UniProt P46934), the log2 fold change was 0.027.
The same measure, in the same setting: then MRPS22 (UniProt P82650), with 0.017.
The same measure, in the same setting: then MSTO1 (UniProt Q9BUK6), with 0.037.
As for NCAPD2 (UniProt Q15021), the log2 fold change was 0.018.
Regarding MYL12B (UniProt O14950), the log2 fold change is -0.046.
Turning to NEU1 (UniProt Q99519), the log2 fold change is 0.01.
Still for that read-out and setting: then NA, A0A096LPI6, with -0.028; and MRPS33 (UniProt Q9Y291), with 0.028.

Compound in a further assay: Cn1cncc1[C@@](N)(c1ccc(Cl)cc1)c1ccc2c(c1)c(-c1cccc(Cl)c1)cc(=O)n2C [tipifarnib]
The description is as above. The method, boiled down: as §1
For the target NFATC2 (UniProt Q13469), the log2 fold change was -0.029.
The same measure, in the same setting: then MRPS18B (UniProt Q9Y676), with -0.059; and PACS1 (UniProt Q6VY07), with -0.002; and NUP205 (UniProt Q92621), with -0.072.
For the target NA, A0A0B4J2A0, the log2 fold change is 0.007.
Still for that read-out and setting: then OSBP (UniProt P22059), with -0.085; and MKNK1 (UniProt Q9BUB5), with -0.101; and NMNAT1 (UniProt Q9HAN9), with 0.118.
Still for that read-out and setting: then MRPS25 (UniProt P82663), with -0.077; and NME1 isoform 2 (UniProt P15531), with 0.06; and MRPL47 (UniProt Q9HD33), with 0.103.
Still for that read-out and setting: then NDUFA12 (UniProt Q9UI09), with -0.007; and MOV10 (UniProt Q9HCE1), with 0.091.
MTHFD1, A0A384N5Y3: the log2 fold change was -0.146.
MRPS5 (UniProt P82675): the log2 fold change was -0.13.
Same read-out and setting: then NFATC2IP (UniProt Q8NCF5), with -0.003.
The same measure, in the same setting: then NOL11 (UniProt Q9H8H0), with 0.036; and NDUFA6 (UniProt P56556), with -0.173.
Same read-out and setting: then OSBPL8 (UniProt Q9BZF1), with -0.117; and NOSIP (UniProt Q9Y314), with -0.128.
Take NR2C2 isoform 2 (UniProt P49116): the log2 fold change is -0.184.
Same read-out and setting: then NDUFB8 (UniProt O95169), with 0.071; and NQO1 (UniProt P15559), with -0.089.
As to MSH2 (UniProt P43246), the log2 fold change was -0.063.
On the same count and under the same terms, then MT-ATP6 (UniProt P00846), with 0.231; and MRPS2 (UniProt Q9Y399), with -0.074.
On the same count and under the same terms, then NOB1 (UniProt Q9ULX3), with -0.106; and MPP1 (UniProt Q00013), with -0.04.
Same read-out and setting: then NUCKS1 (UniProt Q9H1E3), with 0.059; and ORC3 isoform 2 (UniProt Q9UBD5), with 0.086; and NOLC1 isoform 2 (UniProt Q14978), with 0.027.
For the target NEDD4 isoform 4 (UniProt P46934), the log2 fold change was -0.024.
Same read-out and setting: then MRPS22 (UniProt P82650), with -0.11.
Same read-out and setting: then MSTO1 (UniProt Q9BUK6), with -0.096.
On the same count and under the same terms, then NCAPD2 (UniProt Q15021), with -0.148.
Regarding MYL12B (UniProt O14950), the log2 fold change is -0.038.
On the same count and under the same terms, then NEU1 (UniProt Q99519), with 0.072.
The same measure, in the same setting: then NA, A0A096LPI6, with -0.038; and MRPS33 (UniProt Q9Y291), with -0.003.

Compound in the next assay: FC(F)(F)c1ccc(/C=C/c2nc(COc3ccc(CCCCn4ccnn4)cc3)co2)cc1 [mubritinib]
The assay is described as above. The method, boiled down: as §1
As to NFATC2 (UniProt Q13469), the log2 fold change was -0.124.
Same read-out and setting: then MRPS18B (UniProt Q9Y676), with 0.172; and PACS1 (UniProt Q6VY07), with -0.021; and NUP205 (UniProt Q92621), with 0.017.
On the same count and under the same terms, then NA, A0A0B4J2A0, with -0.011.
For the target OSBP (UniProt P22059), the log2 fold change was 0.012.
Take MKNK1 (UniProt Q9BUB5): the log2 fold change was 0.03.
On the same count and under the same terms, then NMNAT1 (UniProt Q9HAN9), with -0.047; and MRPS25 (UniProt P82663), with 0.069.
Still for that read-out and setting: then NME1 isoform 2 (UniProt P15531), with -0.103; and MRPL47 (UniProt Q9HD33), with -0.029.
Still for that read-out and setting: then NDUFA12 (UniProt Q9UI09), with 0.326 (active).
As for MOV10 (UniProt Q9HCE1), the log2 fold change is -0.014.
On the same count and under the same terms, then MTHFD1, A0A384N5Y3, with 0.107; and MRPS5 (UniProt P82675), with 0.22; and NFATC2IP (UniProt Q8NCF5), with 0.051.
As for NOL11 (UniProt Q9H8H0), the log2 fold change was -0.012.
The same measure, in the same setting: then NDUFA6 (UniProt P56556), with 0.184.
Consider OSBPL8 (UniProt Q9BZF1), for which the log2 fold change is 0.108.
For NOSIP (UniProt Q9Y314), the log2 fold change is -0.098.
On the same count and under the same terms, then NR2C2 isoform 2 (UniProt P49116), with 0.026.
On the same count and under the same terms, then NDUFB8 (UniProt O95169), with 0.027.
The same measure, in the same setting: then NQO1 (UniProt P15559), with 0.025; and MSH2 (UniProt P43246), with 0.156.
With MT-ATP6 (UniProt P00846), the log2 fold change was 0.028.
With MRPS2 (UniProt Q9Y399), the log2 fold change is 0.14.
On the same count and under the same terms, then NOB1 (UniProt Q9ULX3), with -0.043; and MPP1 (UniProt Q00013), with 0.034; and NUCKS1 (UniProt Q9H1E3), with 0.034.
Take ORC3 isoform 2 (UniProt Q9UBD5): the log2 fold change was 0.029.
Same read-out and setting: then NOLC1 isoform 2 (UniProt Q14978), with -0.031.
Turning to NEDD4 isoform 4 (UniProt P46934), the log2 fold change is 0.008.
Same read-out and setting: then MRPS22 (UniProt P82650), with 0.15; and MSTO1 (UniProt Q9BUK6), with 0.011.
Take NCAPD2 (UniProt Q15021): the log2 fold change is 0.033.
On the same count and under the same terms, then MYL12B (UniProt O14950), with 0.064; and NEU1 (UniProt Q99519), with -0.031; and NA, A0A096LPI6, with 0.024.
The same measure, in the same setting: then MRPS33 (UniProt Q9Y291), with 0.106.

The record behind these values is the supplement of paper PMC10849652.
